According to PubChem BioAssay AID1159580 (chemical genetic matrix, 2015):
Values joined by “and” are separate entries in the source; they are usually repeats but may differ in a detail not shown here. Equal entries are not always repeated. Out of some 5,500 compounds screened, about 2,000 (36%) were called active. Roughly 18% stayed inconclusive and do not appear here. Rule as the data show it: active = normalized growth mostly below about 0.91 (no sharp cut-off); inconclusive = no clear call, values can overlap the other calls; inactive = mostly above about 0.92. The list shows a part of the results.

Assay: chemical genetic growth profiling, strain panel (AID 1159580);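 also: tested at 20 µM; growth read once vehicle control cultures reached saturation at 30 °C; 1 = growth at the plate median or of vehicle wells; lower values mean less growth of the strain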
Settings: S. cerevisiae deletion strains, growth OD

Measured: normalized growth

CCCC(=O)Nc1ccc(OCC(O)CNC(C)C)c(C(C)=O)c1 (stereo unspecified)
inactive: locus YAL013W, strain DEP1, stronger effect = lower value 1.02 | locus YAL021C, strain ccr4, stronger effect = lower value 1 | locus YAL026C, strain drs2, stronger effect = lower value 1.03 | locus YAL030W, strain snc1, stronger effect = lower value 1.02 | locus YBL061C, strain skt5, stronger effect = lower value 1.02 | locus YBR009C, strain hhf1, stronger effect = lower value 1 | locus YBR021W, strain FUR4, stronger effect = lower value 1.02 | locus YBR023C, strain chs3, stronger effect = lower value 1.02 | locus YBR171W, strain sec66, stronger effect = lower value 1.02 | locus YBR229C, strain ROT2, stronger effect = lower value 1.01 | locus YBR231C, strain swc5, stronger effect = lower value 1.04 | locus YBR279W, strain paf1, stronger effect = lower value 1.02 | locus YCL011C, strain gbp2, stronger effect = lower value 1.03 | locus YCL016C, strain dcc1, stronger effect = lower value 1.03 | locus YCL029C, strain bik1, stronger effect = lower value 1.02 | locus YCL069W, strain vba3, stronger effect = lower value 1.02 | locus YCR088W, strain abp1, stronger effect = lower value 1.01 | locus YDL005C, strain med2, stronger effect = lower value 1.01 | locus YDL035C, strain GPR1, stronger effect = lower value 1.02 | locus YDL040C, strain nat1, stronger effect = lower value 1 | locus YDL074C, strain BRE1, stronger effect = lower value 1.05 | locus YDL101C, strain DUN1, stronger effect = lower value 1.02 | locus YDL134C, strain PPH21, stronger effect = lower value 1.01 | locus YDL185W, strain tfp1, stronger effect = lower value 1.02 | locus YDL192W, strain arf1, stronger effect = lower value 1.02 | locus YDR001C, strain nth1, stronger effect = lower value 1.02 | locus YDR069C, strain doa4, stronger effect = lower value 1.01 | locus YDR101C, strain arx1, stronger effect = lower value 1.01 | locus YDR137W, strain rgp1, stronger effect = lower value 1.01 | locus YDR150W, strain NUM1, stronger effect = lower value 1.02 | locus YDR159W, strain sac3, stronger effect = lower value 0.984 | locus YDR162C, strain NBP2, stronger effect = lower value 1.01 | locus YDR195W, strain ref2 0.999 | locus YDR297W, strain sur2, stronger effect = lower value 1.01 | locus YDR318W, strain mcm21, stronger effect = lower value 1.02 | locus YDR334W, strain swr1, stronger effect = lower value 1.01 | locus YDR335W, strain msn5, stronger effect = lower value 1.01 | locus YDR388W, stronger effect = lower value 1.01 | locus YDR392W, strain spt3, stronger effect = lower value 0.995 | locus YDR502C, strain sam2, stronger effect = lower value 1.02 | locus YEL003W, strain gim4, stronger effect = lower value 1.02 | locus YEL037C, strain rad23, stronger effect = lower value 1.02 | locus YEL061C, strain CIN8 (second series), stronger effect = lower value 1.04 | locus YEL061C, strain CIN8, stronger effect = lower value 1.01 | locus YER015W, strain faa2, stronger effect = lower value 1.01 | locus YER016W, strain bim1, stronger effect = lower value 1.03 | locus YER110C, stronger effect = lower value 1.02 | locus YER111C, strain swi4, stronger effect = lower value 1.01 | locus YER155C, strain BEM2 (second series), stronger effect = lower value 0.985 | locus YER155C, strain BEM2, stronger effect = lower value 1.02 | locus YER167W, strain BCK2, stronger effect = lower value 1.04 | locus YFR010W, strain ubp6, stronger effect = lower value 1.01 | locus YGL078C, strain dbp3, stronger effect = lower value 1.01 | locus YGL086W, strain mad1, stronger effect = lower value 0.996 | locus YGL167C, strain pmr1, stronger effect = lower value 1.02 | locus YGL173C, strain kem1, stronger effect = lower value 1.02 | locus YGL227W, strain vid30, stronger effect = lower value 1.03 | locus YGL240W, strain doc1, stronger effect = lower value 0.984 | locus YGL248W, strain PDE1, stronger effect = lower value 1.01 | locus YGL253W, strain hxk2, stronger effect = lower value 1.01 | locus YGR078C, strain PAC10, stronger effect = lower value 1.03 | locus YGR135W, strain pre9, stronger effect = lower value 1.02 | locus YGR229C, strain SMI1, stronger effect = lower value 1.03 | locus YGR252W, strain gcn5, stronger effect = lower value 0.965 | locus YHR013C, strain ard1, stronger effect = lower value 1.02 | locus YHR027C, strain rpn1, stronger effect = lower value 1.02 | locus YHR030C, strain SLT2, stronger effect = lower value 1.01 and 1.04 | locus YHR079C, strain IRE1 (second series), stronger effect = lower value 1.02 | locus YHR079C, strain IRE1, stronger effect = lower value 1.01 | locus YHR094C, strain hxt1, stronger effect = lower value 1.01 | locus YHR129C, strain ARP1, stronger effect = lower value 1.01 | locus YHR142W, strain chs7, stronger effect = lower value 1.04 | locus YHR200W, strain rpn10, stronger effect = lower value 1.02 | locus YIL066C, strain RNR3, stronger effect = lower value 1.02 | locus YIL073C, strain SPO22, stronger effect = lower value 1.05 | locus YIL125W, strain kgd1, stronger effect = lower value 1.01 | locus YIR030C, strain dcg1, stronger effect = lower value 1.02 | locus YJL092W, strain hpr5, stronger effect = lower value 1.01 | locus YJL095W, strain BCK1 (second series), stronger effect = lower value 1.02 | locus YJL095W, strain BCK1, stronger effect = lower value 1.03 and 1.01 | locus YJL115W, strain asf1, stronger effect = lower value 1.01 | locus YJL129C, strain trk1, stronger effect = lower value 1.01 | locus YJL134W, strain LCB3, stronger effect = lower value 1.01 | locus YJL154C, strain vps35, stronger effect = lower value 1.01 | locus YJL164C, strain tpk1, stronger effect = lower value 0.999 | locus YJL166W, strain qcr8, stronger effect = lower value 1.01 | locus YJL168C, strain set2, stronger effect = lower value 1.02 | locus YJL187C, strain SWE1 (second series), stronger effect = lower value 1.02 | locus YJL187C, strain SWE1, stronger effect = lower value 1.02 | locus YJR043C, strain POL32, stronger effect = lower value 1.05 | locus YJR066W, strain TOR1, stronger effect = lower value 0.957
